# Source: PubChem BioAssay (EPA / NIEHS)
# Results filed as inconclusive are left out. Some structures have more than one record in an assay (separate samples or runs), and their calls can disagree. Calls of active or inactive are those of the source. How the source made its calls: active means hit-call score of the fitted dose curve at least 0.9, where 1 is the maximum; inconclusive means response in the unintended direction; inactive means score below 0.9.
# Experiments:
# [1] = biological target: human AKT serine/threonine Kinase 1 (AKT1), AKT1 (gene 207) (UniProt P31749); experiment: NVS_ENZ_hAKT1: NovaScreen (NVS) Enzymatic Assay for human AKT serine/threonine Kinase 1 (AKT1) (AID 2283138)
# Method in brief: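 Recombinant AKT1, specific substrate, cell-free; 1 h; fluorescence intensity/electrophoretic mobility shift. Duplicate single-point 25 uM, then singleton CRC max 50 uM. DMSO = negative control/baseline; signal loss = inhibition.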
# [2] = biological target: human Aurora Kinase A - serine/threonine-protein Kinase 6 (AurA), AURKA (gene 6790) (UniProt O14965); experiment: NVS_ENZ_hAurA: NovaScreen (NVS) Enzymatic Assay for human Aurora Kinase A - serine/threonine-protein Kinase 6 (AurA) (AID 2283142)
# Method in brief: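 Cell-free enzymatic assay with human Aurora A, 1 hour after dosing. Fluorescent substrate turnover detected after electrophoretic mobility shift separation of substrate and product. Screened at 25 uM, actives retested in concentration-response up to 50 uM.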
# [3] = biological target: human Casein Kinase 1-delta (CK1D), CSNK1D (gene 1453) (UniProt P48730); experiment: NVS_ENZ_hCK1D: NovaScreen (NVS) Enzymatic Assay for human Casein Kinase 1-delta (CK1D) (AID 2283148)
# Method in brief: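 Recombinant human CK1-delta, cell-free; fluorescent substrate with electrophoretic mobility-shift separation of product, read 1 h after dosing. Single 25 uM duplicate screen, then concentration-response up to 50 uM; loss of signal vs DMSO.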
# [4] = biological target: human Elastase, ELANE (gene 1991) (UniProt P08246); experiment: NVS_ENZ_hElastase: NovaScreen (NVS) Enzymatic Assay for human Elastase (AID 2283153)
# Method in brief: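 Cell-free elastase from human neutrophils, 1.5 h after dosing, activity read by absorbance. Primary screen in duplicate at 25 uM; hits (e.g., 30% inhibition) rerun in singleton concentration-response up to 50 uM, fitted versus DMSO.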
# [5] = biological target: human Ephrin type-B Receptor 1 (EphB1), EPHB1 (gene 2047) (UniProt P54762); experiment: NVS_ENZ_hEphB1: NovaScreen (NVS) Enzymatic Assay for human Ephrin type-B Receptor 1 (EphB1) (AID 2283154)
# Method in brief: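 Cell-free kinase assay with recombinant enzyme, fluorescent substrate and electrophoretic mobility-shift separation of substrate and product; read 1 h after dosing. Single-concentration duplicate screen at 25 uM; loss of signal versus DMSO baseline.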
# [6] = biological target: human Caspase 5 (CASP5), CASP5 (gene 838) (UniProt P51878); experiment: NVS_ENZ_hCASP5: NovaScreen (NVS) Enzymatic Assay for human Caspase 5 (CASP5) (AID 2283137)
# Method in brief: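 E. coli-derived enzyme, cell-free, 2 h incubation, fluorescence intensity. 25 uM duplicate single-point; hits → concentration series to 50 uM. DMSO baseline, positive/negative controls on every plate.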
# [7] = biological target: human Acetylcholinesterase (AChE), ACHE (gene 43) (UniProt P22303); experiment: NVS_ENZ_hAChE: NovaScreen (NVS) Enzymatic Assay for human Acetylcholinesterase (AChE) (AID 2283129)
# Method in brief: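 Cell-free colorimetric enzyme-activity assay; compounds read 0.33 hour after dosing, loss of signal vs DMSO baseline. Primary screen in duplicate at 25 uM single concentration, with active compounds retested in concentration series.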
# [8] = biological target: human Caspase 4 (CASP4), CASP4 (gene 837) (UniProt P49662); experiment: NVS_ENZ_hCASP4: NovaScreen (NVS) Enzymatic Assay for human Caspase 4 (CASP4) (AID 2283143)
# Method in brief: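 The cell-free assay used E. coli-expressed enzyme with a fluorogenic substrate, read 2 h after dosing. Signal loss was scored versus DMSO. Screening was in duplicate at 25 uM, then singleton concentration-response up to 50 uM.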
# [9] = biological target: human Beta-secretase (BACE), BACE1 (gene 23621) (UniProt P56817); experiment: NVS_ENZ_hBACE: NovaScreen (NVS) Enzymatic Assay for human Beta-secretase (BACE) (AID 2283140);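 further: hits are inhibitors that reduce fluorescent substrate signal versus DMSO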
# Method in brief: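 Compounds were first tested in duplicate at 25 uM, then actives in concentration series, against recombinant BACE1 from SF9 cells. Enzyme activity was measured by fluorescence intensity 1 hour after dosing, with DMSO as negative control.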
# [10] = biological target: human Casein Kinase 2- alpha 2 beta 2 (CK2a2b2), CSNK2A1 (gene 1457) (UniProt P68400); experiment: NVS_ENZ_hCK2a2b2: NovaScreen (NVS) Enzymatic Assay for human Casein Kinase 2- alpha 2 beta 2 (CK2a2b2) (AID 2283147)
# Method in brief: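 Cell-free recombinant CK2 α2β2 holoenzyme with a fluorescent peptide substrate; product separated by electrophoretic mobility shift and read 1 h after dosing. Single-point screen at 25 uM in duplicate; actives were followed with concentration-response up to 50 uM versus DMSO.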
# [11] = biological target: Caspase-1 (Homo sapiens) (UniProt P29466); experiment: NVS_ENZ_hCASP1: NovaScreen (NVS) Enzymatic Assay for human Caspase 1 (CASP1) (AID 2283132)
# Method in brief: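 Cell-free enzymatic assay with E. coli-expressed recombinant protein; fluorescence intensity read 1 hour after dosing. Single-concentration duplicate screen at 25 uM, then concentration-response up to 50 uM; activity fitted relative to DMSO, loss of signal meaning inhibition.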
# [12] = biological target: human Caspase 2 (CASP2), CASP2 (gene 835) (UniProt P42575); experiment: NVS_ENZ_hCASP2: NovaScreen (NVS) Enzymatic Assay for human Caspase 2 (CASP2) (AID 2283135)
# Method in brief: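 E. coli-expressed enzyme in a cell-free protease assay, fluorescence read 1 h after dosing. Compounds at 25 uM in duplicate, with concentration-response up to 50 uM for hits; loss of signal against DMSO baseline.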
# [13] = biological target: human Acid Phosphatase 1 (ACP1), ACP1 (gene 52) (UniProt P24666); experiment: NVS_ENZ_hACP1: NovaScreen (NVS) Enzymatic Assay for human Acid Phosphatase 1 (ACP1) (AID 2283136)
# Method in brief: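 Recombinant enzyme expressed in Sf9 cells, tested cell-free; activity read by fluorescence with electrophoretic mobility shift separation of substrate and product, 1.5 h after dosing. Primary screen in duplicate at 25 uM, actives then run in concentration series; loss of signal versus DMSO.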
# [14] = biological target: human AKT serine/threonine Kinase 2 (AKT2), AKT2 (gene 208) (UniProt P31751); experiment: NVS_ENZ_hAKT2: NovaScreen (NVS) Enzymatic Assay for human AKT serine/threonine Kinase 2 (AKT2) (AID 2283141)
# Method in brief: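 Cell-free fluorescence/electrophoretic mobility shift readout of recombinant human AKT2 activity, 1 h after chemical dosing. Duplicate primary screen at 25 uM, then singleton concentration-response up to 50 uM; loss of signal versus DMSO baseline.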
# [15] = biological target: human Caspase 8 (CASP8), CASP8 (gene 841) (UniProt Q14790); experiment: NVS_ENZ_hCASP8: NovaScreen (NVS) Enzymatic Assay for human Caspase 8 (CASP8) (AID 2283146)
# Method in brief: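 E. coli-expressed enzyme was used in a cell-free fluorogenic substrate assay read 1 h after dosing. Loss of signal was scored relative to DMSO, and the primary screen was run in duplicate at 25 uM.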
# [16] = biological target: human Dual Specificity Protein Phosphatase 3 (DUSP3), DUSP3 (gene 1845) (UniProt P51452); experiment: NVS_ENZ_hDUSP3: NovaScreen (NVS) Enzymatic Assay for human Dual Specificity Protein Phosphatase 3 (DUSP3) (AID 2283152);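 further: phosphatase activity of recombinant human DUSP3 on a fluorogenic substrate without cells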
# Method in brief: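 Cell-free assay with recombinant human DUSP3 and fluorogenic substrate, read by fluorescence intensity. Primary screen ran duplicate at 25 uM; actives followed up in concentration series; loss of signal versus DMSO scored.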
# [17] = biological target: human AMP-activated Protein Kinase, alpha 1 (AMPKa1), PRKAA1 (gene 5562) (UniProt Q13131); experiment: NVS_ENZ_hAMPKa1: NovaScreen (NVS) Enzymatic Assay for human AMP-activated Protein Kinase, alpha 1 (AMPKa1) (AID 2283130)
# Method in brief: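 Recombinant human AMPKα1 activity was measured cell-free by fluorescent substrate conversion with electrophoretic mobility-shift separation, 1 h after dosing. Duplicate single-point screening was at 25 uM; actives (≥30% inhibition) were retested in concentration-response up to 50 uM.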
# [18] = biological target: human Ephrin type-A Receptor 2 (EphA2), EPHA2 (gene 1969) (UniProt P29317); experiment: NVS_ENZ_hEphA2: NovaScreen (NVS) Enzymatic Assay for human Ephrin type-A Receptor 2 (EphA2) (AID 2283155)
# Method in brief: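 Cell-free recombinant EphA2 kinase with specific substrate, 1 h, fluorescence with electrophoretic mobility-shift separation of substrate and product. Primary screen at 25 uM in duplicate; hits retested in singleton concentration-response up to 50 uM, referenced to DMSO.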
# [19] = biological target: CDK2 (gene 1017) (UniProt P24941); experiment: NVS_ENZ_hCDK2: NovaScreen (NVS) Enzymatic Assay for human Cyclin-Cependent Kinase 2 (CDK2) (AID 2283144)
# Method in brief: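 Cell-free recombinant human CDK2 with fluorescent substrate, product separated by electrophoretic mobility shift; 1 hr read. Primary screen at 25 uM in duplicate, actives retested in concentration-response up to 50 uM; loss of signal versus DMSO.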
# Sequence of human Casein Kinase 1-delta (CK1D), CSNK1D (gene 1453) (P48730 whole entry, looked up): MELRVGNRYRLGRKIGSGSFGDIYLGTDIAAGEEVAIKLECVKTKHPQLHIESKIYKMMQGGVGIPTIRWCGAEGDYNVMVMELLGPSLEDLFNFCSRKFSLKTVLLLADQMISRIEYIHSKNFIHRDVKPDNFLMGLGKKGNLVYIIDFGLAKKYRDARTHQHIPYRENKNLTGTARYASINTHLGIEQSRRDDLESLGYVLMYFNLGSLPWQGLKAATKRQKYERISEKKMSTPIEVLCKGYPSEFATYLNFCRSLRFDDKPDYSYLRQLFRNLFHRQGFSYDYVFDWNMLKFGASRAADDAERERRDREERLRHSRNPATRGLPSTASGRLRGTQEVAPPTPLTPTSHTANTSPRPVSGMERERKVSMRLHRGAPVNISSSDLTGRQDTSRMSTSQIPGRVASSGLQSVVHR
# Sequence of human AKT serine/threonine Kinase 1 (AKT1), AKT1 (gene 207) (P31749 whole entry, looked up): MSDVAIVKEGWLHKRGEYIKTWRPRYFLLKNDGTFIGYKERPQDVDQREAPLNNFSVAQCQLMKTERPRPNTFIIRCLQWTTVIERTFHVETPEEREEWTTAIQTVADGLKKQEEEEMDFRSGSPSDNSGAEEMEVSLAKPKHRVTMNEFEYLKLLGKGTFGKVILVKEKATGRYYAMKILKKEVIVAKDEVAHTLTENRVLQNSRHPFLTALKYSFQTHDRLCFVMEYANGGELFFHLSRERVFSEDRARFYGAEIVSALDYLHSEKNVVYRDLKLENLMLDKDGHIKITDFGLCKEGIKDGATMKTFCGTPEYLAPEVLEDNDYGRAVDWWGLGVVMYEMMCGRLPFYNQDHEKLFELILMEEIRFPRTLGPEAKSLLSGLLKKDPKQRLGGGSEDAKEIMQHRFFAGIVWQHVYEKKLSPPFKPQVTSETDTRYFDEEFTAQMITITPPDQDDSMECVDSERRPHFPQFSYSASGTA
# Sequence of human Caspase 4 (CASP4), CASP4 (gene 837) (P49662 whole entry, looked up): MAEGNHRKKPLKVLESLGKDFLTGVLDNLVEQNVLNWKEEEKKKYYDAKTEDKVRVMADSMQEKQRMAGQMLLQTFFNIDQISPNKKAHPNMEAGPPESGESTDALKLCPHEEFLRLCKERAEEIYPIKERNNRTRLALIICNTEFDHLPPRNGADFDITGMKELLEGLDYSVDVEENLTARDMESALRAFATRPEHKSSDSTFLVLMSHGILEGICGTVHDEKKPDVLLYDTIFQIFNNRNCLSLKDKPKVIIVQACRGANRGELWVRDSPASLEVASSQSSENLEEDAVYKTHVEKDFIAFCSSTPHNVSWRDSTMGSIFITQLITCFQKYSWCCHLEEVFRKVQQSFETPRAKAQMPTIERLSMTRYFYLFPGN
# Sequence of human Elastase, ELANE (gene 1991) (P08246 whole entry, looked up): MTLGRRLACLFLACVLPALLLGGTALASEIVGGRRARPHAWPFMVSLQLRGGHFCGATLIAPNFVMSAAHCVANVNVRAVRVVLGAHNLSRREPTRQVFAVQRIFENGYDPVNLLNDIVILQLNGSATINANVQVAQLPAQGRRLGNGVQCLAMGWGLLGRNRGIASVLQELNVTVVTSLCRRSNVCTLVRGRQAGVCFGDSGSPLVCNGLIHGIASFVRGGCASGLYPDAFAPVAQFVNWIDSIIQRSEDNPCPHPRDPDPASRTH
# Sequence of human Acetylcholinesterase (AChE), ACHE (gene 43) (P22303 whole entry, looked up): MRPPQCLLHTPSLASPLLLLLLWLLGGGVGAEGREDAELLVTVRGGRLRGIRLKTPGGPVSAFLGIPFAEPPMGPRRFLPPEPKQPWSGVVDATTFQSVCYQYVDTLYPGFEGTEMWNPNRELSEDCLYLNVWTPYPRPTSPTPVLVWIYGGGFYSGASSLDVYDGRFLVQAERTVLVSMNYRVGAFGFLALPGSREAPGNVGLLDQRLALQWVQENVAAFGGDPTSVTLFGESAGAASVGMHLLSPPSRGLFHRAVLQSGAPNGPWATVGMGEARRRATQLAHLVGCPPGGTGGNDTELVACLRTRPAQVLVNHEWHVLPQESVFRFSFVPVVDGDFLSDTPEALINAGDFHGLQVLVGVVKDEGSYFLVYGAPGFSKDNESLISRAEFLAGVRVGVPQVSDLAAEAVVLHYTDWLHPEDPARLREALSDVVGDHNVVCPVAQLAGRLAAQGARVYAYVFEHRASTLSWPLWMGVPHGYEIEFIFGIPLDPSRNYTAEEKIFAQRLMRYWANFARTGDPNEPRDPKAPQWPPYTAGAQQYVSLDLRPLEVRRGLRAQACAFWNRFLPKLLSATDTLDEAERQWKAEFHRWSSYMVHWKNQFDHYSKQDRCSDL
# Sequence of human Caspase 5 (CASP5), CASP5 (gene 838) (P51878 whole entry, looked up): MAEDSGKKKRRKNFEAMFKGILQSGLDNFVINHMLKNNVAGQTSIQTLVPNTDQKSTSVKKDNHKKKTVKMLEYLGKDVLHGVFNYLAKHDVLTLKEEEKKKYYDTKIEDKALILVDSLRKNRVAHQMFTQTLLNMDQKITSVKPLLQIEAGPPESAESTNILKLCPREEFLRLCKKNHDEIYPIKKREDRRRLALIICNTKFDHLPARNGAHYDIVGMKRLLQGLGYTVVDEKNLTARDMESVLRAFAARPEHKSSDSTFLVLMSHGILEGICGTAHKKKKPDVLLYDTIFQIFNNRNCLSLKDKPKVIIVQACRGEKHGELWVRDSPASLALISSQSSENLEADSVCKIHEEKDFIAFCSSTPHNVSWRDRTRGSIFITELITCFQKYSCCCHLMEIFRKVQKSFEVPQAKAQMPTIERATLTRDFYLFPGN
# Sequence of human Casein Kinase 2- alpha 2 beta 2 (CK2a2b2), CSNK2A1 (gene 1457) (P68400 whole entry, looked up): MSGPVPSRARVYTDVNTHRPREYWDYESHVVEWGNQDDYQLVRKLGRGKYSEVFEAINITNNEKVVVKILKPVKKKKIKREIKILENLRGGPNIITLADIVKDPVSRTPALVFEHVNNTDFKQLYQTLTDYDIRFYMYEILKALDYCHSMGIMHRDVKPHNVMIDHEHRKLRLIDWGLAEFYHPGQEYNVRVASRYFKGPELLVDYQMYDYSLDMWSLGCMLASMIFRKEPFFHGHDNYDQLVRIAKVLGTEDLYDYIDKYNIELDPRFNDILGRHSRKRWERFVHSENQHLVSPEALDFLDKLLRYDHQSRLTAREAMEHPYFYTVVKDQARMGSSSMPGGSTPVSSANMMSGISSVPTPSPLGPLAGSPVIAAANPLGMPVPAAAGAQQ
# Sequence of human AKT serine/threonine Kinase 2 (AKT2), AKT2 (gene 208) (P31751 whole entry, looked up): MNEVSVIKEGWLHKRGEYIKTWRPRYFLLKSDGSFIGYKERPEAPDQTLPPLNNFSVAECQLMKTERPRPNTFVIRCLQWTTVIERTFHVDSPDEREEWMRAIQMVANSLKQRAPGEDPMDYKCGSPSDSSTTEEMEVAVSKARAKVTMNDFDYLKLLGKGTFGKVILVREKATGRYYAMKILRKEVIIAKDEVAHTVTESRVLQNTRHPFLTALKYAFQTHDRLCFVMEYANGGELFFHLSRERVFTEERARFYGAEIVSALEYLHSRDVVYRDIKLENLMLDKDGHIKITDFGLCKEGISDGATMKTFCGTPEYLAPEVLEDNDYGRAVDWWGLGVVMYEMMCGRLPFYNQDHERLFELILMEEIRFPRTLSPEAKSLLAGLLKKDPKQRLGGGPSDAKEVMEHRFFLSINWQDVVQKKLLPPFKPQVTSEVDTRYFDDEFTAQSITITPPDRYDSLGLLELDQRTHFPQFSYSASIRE
# Sequence of human Beta-secretase (BACE), BACE1 (gene 23621) (P56817 whole entry, looked up): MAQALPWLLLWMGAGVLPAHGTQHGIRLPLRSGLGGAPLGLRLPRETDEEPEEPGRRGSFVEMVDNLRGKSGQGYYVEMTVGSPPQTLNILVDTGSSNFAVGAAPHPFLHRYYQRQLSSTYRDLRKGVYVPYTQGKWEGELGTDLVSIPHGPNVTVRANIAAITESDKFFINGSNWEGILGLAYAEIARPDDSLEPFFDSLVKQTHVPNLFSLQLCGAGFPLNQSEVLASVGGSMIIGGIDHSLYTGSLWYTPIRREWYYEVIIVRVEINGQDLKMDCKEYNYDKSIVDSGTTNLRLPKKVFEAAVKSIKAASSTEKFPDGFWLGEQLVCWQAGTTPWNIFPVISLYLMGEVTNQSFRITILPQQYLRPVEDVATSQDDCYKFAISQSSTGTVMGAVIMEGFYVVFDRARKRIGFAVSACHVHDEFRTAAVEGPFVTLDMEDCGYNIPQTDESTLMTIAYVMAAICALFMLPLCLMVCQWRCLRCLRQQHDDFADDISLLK
# Sequence of human Aurora Kinase A - serine/threonine-protein Kinase 6 (AurA), AURKA (gene 6790) (O14965 whole entry, looked up): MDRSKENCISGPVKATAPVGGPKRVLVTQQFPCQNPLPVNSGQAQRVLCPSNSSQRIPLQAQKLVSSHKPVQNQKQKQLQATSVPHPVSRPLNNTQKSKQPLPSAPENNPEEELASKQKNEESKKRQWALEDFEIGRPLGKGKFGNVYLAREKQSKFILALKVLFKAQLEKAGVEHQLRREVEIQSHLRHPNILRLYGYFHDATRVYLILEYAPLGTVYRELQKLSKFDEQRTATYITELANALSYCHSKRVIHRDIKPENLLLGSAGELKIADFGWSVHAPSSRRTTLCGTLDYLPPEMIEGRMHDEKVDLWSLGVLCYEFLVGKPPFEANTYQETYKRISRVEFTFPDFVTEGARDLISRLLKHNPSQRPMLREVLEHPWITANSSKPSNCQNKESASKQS
# Sequence of human Dual Specificity Protein Phosphatase 3 (DUSP3), DUSP3 (gene 1845) (P51452 whole entry, looked up): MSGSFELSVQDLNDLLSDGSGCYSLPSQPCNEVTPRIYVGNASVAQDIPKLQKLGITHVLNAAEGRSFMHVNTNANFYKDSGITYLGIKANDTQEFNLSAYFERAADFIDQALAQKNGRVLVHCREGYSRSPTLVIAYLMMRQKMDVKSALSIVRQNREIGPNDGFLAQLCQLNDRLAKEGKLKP
# Sequence of human Acid Phosphatase 1 (ACP1), ACP1 (gene 52) (P24666 whole entry, looked up): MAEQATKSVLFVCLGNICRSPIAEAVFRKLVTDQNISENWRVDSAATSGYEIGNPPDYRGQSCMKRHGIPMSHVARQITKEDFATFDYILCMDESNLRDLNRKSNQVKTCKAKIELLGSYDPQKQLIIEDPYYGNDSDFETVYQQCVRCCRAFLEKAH
structure (smiles),measurement,setting,value
CCCCNC(=O)n1c(NC(=O)OC)nc2ccccc21,outcome,[1],inactive
same,outcome,[2],inactive
same,outcome,[3],inactive
same,outcome,[4],inactive
same,outcome,[5],inactive
CCCC1COC(Cn2cncn2)(c2ccc(Cl)cc2Cl)O1 (centres undefined),outcome,[6],inactive
O=C(O)c1nc(Cl)ccc1Cl,outcome,[7],inactive
CC(C)C1(C)N=C(c2nc3ccccc3cc2C(=O)O)NC1=O (centres undefined),outcome,[8],inactive
O=C(Nc1ccccc1)Nc1ccnc(Cl)c1,outcome,[6],inactive
same,AC50,[9],5.29 µM (active)
CCOP(=S)(OCC)SCn1c(=O)oc2cc(Cl)ccc21,outcome,[1],inactive
same,AC50,[9],14.4 µM (active)
O=C(O)COc1nc(Cl)c(Cl)cc1Cl,AC50,[10],13.9 µM (active)
Cc1c(F)c(F)c(COC(=O)C2C(/C=C(\Cl)C(F)(F)F)C2(C)C)c(F)c1F (centres undefined),outcome,[9],inactive
CC(C)Oc1cc(-n2nc(C(C)(C)C)oc2=O)c(Cl)cc1Cl,outcome,[9],inactive
same,outcome,[8],inactive
COP(=S)(OC)Oc1nc(Cl)c(Cl)cc1Cl,outcome,[7],inactive
same,outcome,[4],inactive
CNC(=S)S,AC50,[7],39.9 µM (active)
same,outcome,[11],inactive
same,outcome,[12],inactive
same,AC50,[13],9.04 µM (active)
same,outcome,[6],inactive
same,outcome,[9],inactive
same,outcome,[14],inactive
same,outcome,[2],inactive
same,outcome,[8],inactive
same,outcome,[15],inactive
same,outcome,[10],inactive
same,outcome,[3],inactive
same,outcome,[16],inactive
same,outcome,[4],inactive
C=CCC1=C(C)C(OC(=O)C2C(C=C(C)C)C2(C)C)CC1=O (centres undefined),outcome,[9],inactive
C=CC1(C)OC(=O)N(c2cc(Cl)cc(Cl)c2)C1=O (centres undefined),outcome,[5],inactive
COc1nc(C)nc(NC(=O)NS(=O)(=O)c2ccccc2CCC(F)(F)F)n1,outcome,[14],inactive
Cc1cc(Cl)ccc1OCC(=O)O,AC50,[10],16.2 µM (active)
CO/C=C(/C(=O)OC)c1ccccc1Oc1cc(Oc2ccccc2C#N)ncn1,outcome,[17],inactive
same,outcome,[6],inactive
same,AC50,[1],14.7 µM (active)
same,outcome,[1],inactive
same,outcome,[8],inactive
same,outcome,[16],inactive
same,outcome,[4],inactive
same,outcome,[18],inactive
CS/C(C)=N/OC(=O)N(C)SN(C)C(=O)O/N=C(\C)SC,AC50,[7],4.85 µM (active)
same,outcome,[14],inactive
COc1nc(NC(C)C)nc(NC(C)C)n1,outcome,[6],inactive
CCNc1nc(Cl)nc(NC(C)C)n1,outcome,[19],inactive
same,outcome,[3],inactive
